Results filed as inconclusive are left out. The source made the active and inactive calls. Calls follow the shape of the dose curve; as a rule, active = well fitted inhibition curve with a large enough effect; inconclusive = small, poorly fitted or top-dose-only effect; inactive = flat fitted curve, though single readings scatter. *1 amine or outer side, *2 acyl side, *3 side chain or, on linkers, in order; H or OH if unused. Where a SMILES comes first, the peptide text is derived from it. [ ]: non-standard residue; d: D form. X7 = O=C([C@@H](CC(O)CCl)O[*:1])[*:2]; aIle = CC[C@@H](C)[C@H](N)C(=O)O; NMeV = CN[C@H](C(=O)O)C(C)C; NMeA = CN[C@@H](C)C(=O)O; βAla = NCCC(=O)O
% is scaled to controls: 0 for no effect and ±100 for the full control effect.

In this test the target is Calcium and integrin-binding protein 1 (Homo sapiens) (UniProt Q99828). Nature of the test: Primary qHTS for Identification of Calcium Integrin Binding Protein 1 (CIB1) Competitor (AID 1508620).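 Also: GST tagged CIB1 binding a fluorescein labelled alphaIIb integrin peptide tracer; top concentration of the series differs between compounds.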 The note with it: CIB1-GST / FITC-alphaIIb peptide fluorescence polarization; series mostly up to 114 µM; activity change, negative = inhibition: at the top concentration. The text has this: Assay Provider: Ulhas P. Naik, PhD Sidney Kimmel Medical College Thomas Jefferson University, Philadelphia, PA Primary function of platelets is to maintain hemostasis. At the site of vascular injury, platelets adhere to adhesive proteins such as collagen and von Willebrand factor. Adherent platelets are activated and generate soluble platelet agonists such as thrombin, ADP and thromboxane A2. Following exposure of circulating platelets to these agonists, results in platelet shape change, granule secretion and activation of platelet integrin alphaIIb-beta3. Ligand binding to activated integrin alphaIIb-beta3 triggers outside-in signaling, leading to platelet aggregation, stabilization of platelet plug, and clot retraction. Upon atherosclerotic plaque rupture also causes platelet plug formation, which underlies a number of cardiovascular diseases such as myocardial infraction and stroke. A number of anti-platelet drugs such as aspirin, clopidogrel, prasugrel, vorapaxar, and eptifibatide are currently available to prevent the thrombotic complications. However, these anti-platelet agents have several limitations including inherent variability in individual responses, developing resistance, and serious bleeding side effects. For these reasons they are not suitable for long-term protection. Based on the experiences with current anti-platelet drugs, it appears that the most useful therapeutic approach is to intersect the secondary responses such as integrin outside-in signaling or recruitment of platelets by TxA2 and secreted ADP. Compounds, which can largely preserve the primary hemostatic function of platelets but inhibit secondary response will be most desired therapeutic agents for treatment of cardiovascular disease. CIB1 is a calcium integrin binding protein, which specifically interact with the alphaIIb subunit of integrin alphaIIb-beta3. Binding of CIB1 to alphaIIb regulates the outside-in signaling in platelets, which is needed for thrombus stabilization and thrombus growth. […] Therefore, we propose that discovery of a small molecule that can prevent the association of CIB1 and alphaIIb-beta3 will be a potential anti-platelet agent that can block the thrombus formation without undue effect on hemostasis. Reference: [1] Naik MU, Nigam A, Manrai P, et al. CIB1 deficiency results in impaired thrombosis: the potential role of CIB1 in outside-in signaling through integrin alpha IIb beta 3. J Thromb Haemost.
Chain of Calcium and integrin-binding protein 1 (Homo sapiens) (Q99828 whole entry, looked up): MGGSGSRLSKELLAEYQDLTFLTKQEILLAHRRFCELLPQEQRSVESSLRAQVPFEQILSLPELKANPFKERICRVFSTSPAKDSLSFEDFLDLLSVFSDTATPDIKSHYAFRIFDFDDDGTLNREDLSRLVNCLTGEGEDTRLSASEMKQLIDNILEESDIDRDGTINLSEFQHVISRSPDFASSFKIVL
PROTOCOL TABLES SEQUENCE No. (1, 2, 3, etc.); […] (e.g., Cells, Incubation, Reagent, etc.); VALUE and DESCRIPTION. 1; Reagent; 3 uL; Protein or buffer (4/3x) 2; Compound; 46 nL; Control inhibitor / compound library 3; Time; 15 min; Room temperature incubation 4; Reagent; 1 uL; Fluorescent labeled peptide (4x) 5; Time; 1000 rpm; Centrifuge 6; Time; 15 min; Room temperature incubation 7; Detection; Ex 480/ Em 540; ViewLux Fluorescence Read NOTES (numbers refer to sequence above) 1; Protein Mixture: C1B1-GST (final concentrations of 1 uM). […] 3; Room temperature incubation. 4; Fluorescent Labeled Peptide: FITC-aIIb (final concentration of 100 nM). Sequence of alphaIIb peptide: Acetyl-[…]-FITC (purity is 95.83%). 5; Centrifuge 1000 rpm (164 g) for 15 seconds. 6; Room temperature incubation. 7; ViewLux Fluorescent Polization Read: excitation = 480(20) / emission = 540(25) S and P; FITC Dichroic mirror.
Take `Cc1sc2c(c1C)C(c1ccc(Cl)cc1)=N[C@@H](CC(N)=O)c1nnc(C)n1-2`: the “activity change, negative = inhibition” value was 5.11% (inactive).
To `Cc1cccc(NC(=O)N[C@H]2CN(C)c3ccccc3C(c3ccccc3)=N2)c1` belongs 4.56% (inactive); to `CCC1NC(=O)C2C(Cl)C(Cl)CN2C(=O)C(CC)NC(=O)CC(c2ccccc2)NC(=O)C(CO)NC1=O` (stereo not given), -16.6% [at 57.7 µM] (inactive).
As for `Cc1ccc(-n2nccn2)c(C(=O)N2CCN(c3nc4cc(Cl)ccc4o3)CCC2C)c1` (stereo not given), the “activity change, negative = inhibition” value is 0% (inactive).
On to `COC1CC(O[C@H]2CC[C@]3(C=O)C4CC[C@]5(C)[C@@H](C6=CC(=O)OC6)CC[C@]5(O)[C@@H]4CC[C@@H]3C2)OC(C)C1O[C@@H]1O[C@H](CO)[C@@H](O[C@@H]2O[C@H](CO)[C@@H](O)[C@H](O)[C@H]2O)[C@H](O)[C@H]1O` (stereo not given in full), for which the “activity change, negative = inhibition” value was -4.28% [at 30.2 µM] (inactive).
Consider `C[C@@H](CN1CCC(n2c(=O)[nH]c3cc(Br)ccc32)CC1)NC(=O)[C@@H]1C[C@H]1c1ccccc1`, for which the “activity change, negative = inhibition” value was -1.95% (inactive).
Turning to `C/C=C(/C)C1C=CC2CC(C)CC(C)C2C1/C(O)=C1\C(=O)NC(CC(C)(O)C(=O)O)C1=O` (stereo not given), the “activity change, negative = inhibition” value is 4.36% [at 57.7 µM] (inactive).
To `COC1CC(O[C@H]2CC[C@@]3(C)C(CCC4C3CC[C@]3(C)C(C5=CC(=O)OC5)CCC43O)C2)OC(C)C1OC1OC(COC2OC(CO)C(O)C(O)C2O)C(O)C(O)C1O` (stereo not given in full) belongs 1.19% [at 30.2 µM] (inactive); to `CO[C@H]1C[C@H](O[C@H]2CC[C@]3(CO)[C@H]4CC[C@]5(C)[C@@H](C6=CC(=O)OC6)CC[C@]5(O)[C@@H]4CC[C@]3(O)C2)O[C@H](C)[C@H]1O`, 4.13% [at 57.7 µM] (inactive); to `C[C@]12CC[C@H](O)C[C@H]1CC[C@@H]1[C@@H]2[C@H](O)C(=O)[C@]2(C)[C@@H](c3ccc(=O)oc3)CC[C@]12O`, -8.8% (inactive).
To `CC[C@H](O)[C@@H](C)[C@H]1O[C@@H]1C[C@H](C)/C=C/C=C(\C)[C@H]1OC(=O)C[C@H](O)CC[C@@](C)(O)[C@@H](OC(C)=O)/C=C/[C@@H]1C` belongs -2.31% (inactive); to `C#CC1(O)CCC2C3CCC4=CC(=O)CCC4=C3C=CC21C` (stereo not given), 1.45% (inactive).
For the compound `Cc1sc2c(c1C)C(c1ccc(Cl)cc1)=N[C@@H](CC(=O)Nc1ccc(O)cc1)c1nnc(C)n1-2`, the “activity change, negative = inhibition” value was 2.82% [at 30.2 µM] (inactive).
To `Clc1ccc([C@]23CNC[C@H]2C3)cc1Cl` belongs 2.01% (inactive); to `CC1CCCCCC(=O)c2c(O)cc(O)cc2CC(=O)O1` (stereo not given), -5.15% (inactive); to `N#Cc1cn([C@@H]2O[C@H](CO)[C@H](O)[C@@H]2O)c2ncnc(N)c12`, -3.18% (inactive).
In the case of `CCC1CN2CCC3(C(=O)Nc4cccc(O)c43)C2CC1/C(=C/OC)C(=O)OC` (stereo not given), the “activity change, negative = inhibition” value was 3.61% [at 57.7 µM] (inactive).
The same measure for `CC[C@@]1(O)C(=O)OCc2c1cc1n(c2=O)Cc2cc3c(OC)cccc3nc2-1`: -15.2% [at 57.7 µM] (inactive); for `C=C(C)C(=O)O[C@H]1[C@@H]2[C@H](C)C(=O)O[C@@H]2C[C@@H](C)[C@@H]2C=CC(=O)[C@]21C`: -5.8% [at 57.7 µM] (inactive); for `CCCCCn1cc(C(=O)Oc2cccc3cccnc23)c2ccccc21`: 3.2% (inactive).
The same measure for `OC(CNc1ccccc1)Cn1c2ccc(Br)cc2c2cc(Br)ccc21` (stereo not given): -0.174% (inactive); for `CN1C(=O)CN=C(c2ccccc2Cl)c2cc(Cl)ccc21`: -2.5% (inactive).
The same measure for `COC(=O)C1=COC(C)C2CN3CCC4(C(=O)Nc5ccccc54)C3CC12` (stereo not given): 0.702% [at 57.7 µM] (inactive).
In the case of `NCCCCCNC1(c2ccccc2)CCCCC1`, the “activity change, negative = inhibition” value is -0.852% (inactive).
The same measure for `CC[C@@H](C)[C@@H]1NC(=O)[C@@H]2CCCN2C(=O)[C@@H](CC(O)CCl)OC(=O)CCNC(=O)[C@H](C)N(C)C(=O)[C@H](C(C)C)N(C)C1=O` (stereo not given in full) (cyclo([NMeA][βAla][X7]P[aIle][NMeV])): -2.49% [at 30.2 µM] (inactive); for `CN(C)c1cc2c(cc1Sc1nc3c(N)nccc3n1CCNCC(C)(C)C)OCO2`: -8.38% (inactive); for `CO[C@@H]1[C@H](O)[C@@H](O[C@@H]2C[C@H]3CC[C@@H]4C(CC[C@]5(C)[C@@H](C6=CC(=O)OC6)CC[C@]45O)[C@@]3(C)[C@H](O)C2)O[C@H](C)[C@@H]1O` (stereo not given in full): -0.88% [at 57.7 µM] (inactive).
The same measure for `C[C@@H]1Cc2c(Cl)cc(C(=O)N[C@@H](Cc3ccccc3)C(=O)O)c(O)c2C(=O)O1`: 2.53% [at 57.7 µM] (inactive).
The same measure for `COC1CC(OC2CCC3(C=O)C(CCC4C3CCC3(C)C(C5=CC(=O)OC5)CCC43O)C2)OC(C)C1O` (stereo not given): -1.57% [at 57.7 µM] (inactive); for `C#C[C@]1(O)CC[C@H]2[C@@H]3CC[C@H]4Cc5nc6nc7ccccc7n6cc5C[C@]4(C)[C@H]3CC[C@@]21C`: -0.514% (inactive).
For the compound `CC(=O)OC[C@]12[C@H](OC(C)=O)C(=O)[C@@H]3[C@@H](O)[C@@]14O[C@@]3(C)COC(=O)c1cccnc1[C@@H](C)[C@H](C)C(=O)O[C@@H]([C@H](OC(C)=O)[C@@H]2OC(C)=O)[C@]4(C)O`, the “activity change, negative = inhibition” value was 0.157% [at 30.2 µM] (inactive).
As for `CCCCN1[C@@H]2CC[C@H]1CC(OC(c1ccc(F)cc1)c1ccc(F)cc1)C2` (stereo not given in full), the “activity change, negative = inhibition” value was -8.72% (inactive).
To `CO[C@@H]1[C@@H](O)[C@@H](O[C@H]2CC[C@]3(C=O)C4CC[C@]5(C)[C@@H](C6=CC(=O)OC6)CC[C@]5(O)[C@@H]4CC[C@H]3C2)O[C@@H](C)[C@H]1O[C@@H]1O[C@H](CO[C@@H]2O[C@H](CO)[C@@H](O)[C@H](O)[C@H]2O)[C@@H](O)[C@H](O)[C@H]1O` (stereo not given in full) belongs -1.76% [at 30.2 µM] (inactive).
In the case of `Cc1c(N[C@@H](c2nnc(-c3ccc(C#N)cc3)o2)[C@H](C)O)ccc(C#N)c1Cl`, the “activity change, negative = inhibition” value was -1.27% (inactive).
The same measure for `Oc1ccc2c(c1)C13CCCC[C@H]1[C@@H](C2)N(CC1CCC1)CC3`: -2.47% (inactive); for `c1ccc(C2(c3ccccc3)OC[C@@H]([C@H]3CCCCN3)O2)cc1`: 2.3% (inactive); for `CCCCCn1cc(C(=O)c2cccc3ccccc23)c2ccccc21`: 2.16% (inactive).
The same measure for `NNC(=O)c1nn(Cc2ccc(Cl)cc2Cl)c2ccccc12`: -2.48% (inactive).
As for `CCOC(=O)Nc1ccc(NCc2c(C)cc(C)cc2C)cc1N`, the “activity change, negative = inhibition” value was -9.29% (inactive).
With `C[C@@H]1O[C@@H](O[C@H]2CC[C@@]3(C)C(CC[C@@H]4C3CC[C@]3(C)[C@@H](C5=CC(=O)OC5)CC[C@]43O)C2)[C@H](O[C@@H]2O[C@H](CO)[C@@H](O)[C@H](O)[C@H]2O)[C@H](O)[C@H]1O` (stereo not given in full), the “activity change, negative = inhibition” value is 0.874% [at 30.2 µM] (inactive).

Source of the values: PubChem BioAssay (NCATS).
